The values below come from PubChem BioAssay AID652104 (National Center for Advancing Translational Sciences (NCATS), 2013).

The structures appear in SMILES notation. Among all 410,000 compounds or so, about 7,200 (1.8%) were called active. Another 7% or so got no clear call; they are omitted. Calls follow the shape of the dose curve; as a rule, active = well fitted activation curve with a large enough effect; inconclusive = small, poorly fitted or top-dose-only effect, or another doubt; inactive = no such curve, though single readings can be large or run the other way. The entries come from a sample that favours actives as a whole.
Potency is read from the fitted curve at half-maximal effect.

A short description of the assay: qHTS of TDP-43 Inhibitors. Also: nearly all actives have a fitted effect of over 50% in size. As to growth rescue (activation): % of control where 0% means no effect. The conditions noted are these: TDP-43 expressing yeast growth rescue, BacTiter-Glo, 24 h; series mostly up to 46.1 µM; growth rescue (activation): at the top concentration. In a few lines: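 Growth rescue of TDP-43-toxic yeast measured as ATP luminescence (BacTiter-Glo). Cells grown to mid-log in raffinose, induced in galactose at OD600=0.02, exposed to compound 24 hr at 30 deg C.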
As for `COc1cccc(-c2cc(C(=O)N3CCN(c4ccccc4OC)CC3)no2)c1`, the Potency was 22.4 µM (active).
`CCOc1ccc(N(CC)S(=O)(=O)N2CCCC(C(=O)NCc3ccc(SC)cc3)C2)cc1` (centres undefined): the “growth rescue (activation)” value was 14.4% (inactive).
On the same count and under the same terms, in the case of `O=C(Cc1ccc(Cl)cc1)Nc1ccc2nn(-c3ccc(Cl)cc3)nc2c1` it was 5.59% (inactive); in that of `CCCCOc1ccc(CN2C(=O)C(=O)c3cc(Br)cc(C)c32)cc1OC`, -8.61% (inactive).
Consider `CC(C)c1ccc(C2CC(=O)N3CN(C4CCCCC4)CSC3=C2C#N)cc1` (centres undefined), for which the “growth rescue (activation)” value is -0.958% (inactive).
As for `Cc1ccc2cccc(NC(=O)c3cccc4ccccc34)c2n1`, the “growth rescue (activation)” value is 27.2% (inactive).
Same read-out and setting: in the case of `Cc1cccc(N2CCN(C(=O)c3oc(=O)c4ccccc4c3-c3ccccc3)CC2)c1C` it was 0% (inactive).
Take `COc1ccccc1CNC(=O)C(=O)NCC(c1ccco1)S(=O)(=O)c1ccc(F)cc1` (centres undefined): the “growth rescue (activation)” value was 18.5% (inactive).
In the case of `CCc1ccc(NC(=O)c2cc(S(=O)(=O)NC3CCCCCC3)ccc2F)cc1`, the “growth rescue (activation)” value is 19.2% (inactive).
Regarding `O=C(Oc1ccc(F)cc1)N1CCOCC1`, the “growth rescue (activation)” value was -18.8% (inactive).
On to `Cc1cccc(CCNC(=O)c2ccc3c(c2)nc2n3CCC(C)C2)c1` (centres undefined), for which the “growth rescue (activation)” value is 5.91% (inactive).
As to `CN(c1ccccc1)S(=O)(=O)c1cccc(C(=O)NNC(=O)c2ccncc2)c1`, the “growth rescue (activation)” value is 11.6% (inactive).
With `COc1ccc2oc(C(=O)NCc3ccco3)c(C)c2c1`, the Potency is 12.6 µM (active).
With `O=C(Nc1cccc(NC(=O)c2ccco2)c1)c1cnccn1`, the Potency is 12.6 µM (active).
`COc1ccc(CCNc2cc(C)nc3c(-c4ccc(Cl)cc4)c(C)nn23)cc1OC`: the Potency was 20 µM (active).
On to `CCOC(=O)c1c(C)[nH]c(C)c1S(=O)(=O)NCC(=O)NCc1cccc(C)c1`, for which the “growth rescue (activation)” value was -15.8% (inactive).
In the case of `Cc1cccc(OCCSc2nc3ccc(NC(=O)COc4ccccc4C)cc3s2)c1`, the “growth rescue (activation)” value was -10.4% (inactive).
Same read-out and setting: in the case of `CCc1cccc(CC)c1NC(=O)Cn1c(=O)c(-c2cc(C)ccc2NC(C)=O)nc2ccccc21` it was 11.5% (inactive).
Same read-out and setting: in the case of `CCOc1ccccc1NC(=O)c1ccc2c(c1)CCN2S(=O)(=O)c1ccc(C)cc1` it was -0.207% (inactive); in that of `COc1ccc([N+](=O)[O-])cc1NC(=O)COC(=O)/C=C/c1ccco1`, 9.61% (inactive); in that of `Cc1cn(C)c(CC(=O)NCc2ccc(Cl)cc2)c1C(=O)O`, 15.2% (inactive).
On to `CCNc1nc(-c2cc3ccccc3o2)cs1`, for which the Potency is 14.1 µM (active).
As for `Cc1ccc2c(=O)c(C(=O)c3cccc(Cl)c3)cn(CC(=O)NCc3ccccc3)c2n1`, the “growth rescue (activation)” value was -1.08% (inactive).
The same measure, in the same setting: in the case of `O=C(/C=C/Nc1ccc(S(=O)(=O)Nc2cnc3ccccc3n2)cc1)c1cccnc1` it was 5.52% (inactive).
For the compound `CSc1ncc(C(=O)NCc2ccccc2Cl)c(C(F)(F)F)n1`, the “growth rescue (activation)” value was 21.1% (inactive).
In the case of `COCCCNC(=S)N1CCCC(c2nc3cc(C)c(C)cc3[nH]2)C1` (centres undefined), the growth rescue (activation) was -14.1% [at 0.397 µM] (inactive).
Same read-out and setting: in the case of `O=C(Cn1nc(Cc2cccnc2)c2ccccc2c1=O)N1CCN(c2ccccc2F)CC1` it was -3.56% (inactive).
On the same count and under the same terms, next, `CC(C)CNc1ncnc2c1nnn2C`: 12.5% (inactive).
Turning to `COc1ccc(N2CCN(C3=NS(=O)(=O)C(c4cccc(Br)c4)=C3C)CC2)cc1`, the “growth rescue (activation)” value is 15.8% (inactive).
